This is an account of results in PubChem BioAssay AID434994 (NMMLSC, 2010).

Structures are written as SMILES. The list shows a part of the results. A number with no mark means an inactive call.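 Rule for the calls: active = superoxide signal below 65% of the plate average of sample wells; inactive = the rest.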

A short description of this test: superoxide lowering in aged yeast cells, confirmation, cherry picked compounds (AID 434994).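 Note: cells aged with compound for 7 days at 30 degrees C before staining; 100% equals mean DHE fluorescence of all compound wells on the plate.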 The following applies: S. cerevisiae aging, superoxide DHE fluorescence; at 10 µM; active compounds read low.

For `COc1ccc(CCNC(=O)c2ccccc2-c2ccccc2C(=O)O)cc1OC`, the superoxide response (% of plate) was 108%. Turning to `Cc1ccc(NC(=O)Cn2nc(C)c3ccccc3c2=O)c(C)c1`, the superoxide response (% of plate) was 114%. As to `O=C(Nc1cccc(Cl)c1Cl)c1ccccc1NC(=O)C1CC=CCC1C(=O)O` (stereo unspecified), the superoxide response (% of plate) is 101%. With `O=[N+]([O-])c1ccc2c(c1)Nc1nc3ccccc3nc1N2`, the superoxide response (% of plate) is 82.5%. Regarding `CNC(=O)c1cccc2nc3ccccc3nc12`, the superoxide response (% of plate) was 79.8%. As for `CC1CCCN(S(=O)(=O)c2ccc(C(=O)Nc3nnc(-c4ccncc4)o3)cc2)C1` (stereo unspecified), the superoxide response (% of plate) was 111%.
